# Laboratory results published in PubChem BioAssay AID686979 (National Center for Advancing Translational Sciences (NCATS), 2013).
# Among all 420,000 compounds or so, about 50,000 (12%) were called active. Where a call stands in place of a potency, no number is given. Another 26% or so got no clear call; they are omitted. The call rests on the fitted dose curve; in most records, active means well fitted inhibition curve with a large enough effect; inconclusive means small, poorly fitted or top-dose-only effect; inactive means flat fitted curve, though single readings scatter. This excerpt belongs to a sample that is enriched for actives.
# Assay: qHTS for Inhibitors of human tyrosyl-DNA phosphodiesterase 1 (TDP1): qHTS in cells in presence of CPT; further: nearly all actives have a fitted effect of over 55% in size
# Details: chicken DT40 Tdp1-/-;hTDP1 cells + 20 nM CPT, ATP luminescence, 48 h; series mostly up to 46.2 µM
# Outline: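 Cell growth measured by CellTiter-Glo luminescence after a minimum 48 h, 37 C compound exposure with 20 nM CPT in Tdp1-knockout DT40 cells stably expressing hTDP1, seeded 400/well; qHTS titration format.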
# Potency means the concentration at half of the fitted maximal effect.
row,SMILES,Potency
1,COC(=O)C1=C(c2ccc(F)cc2OCc2ccccc2)C[C@@H]2CC[C@H]1N2C(=O)NCc1ccc(Cl)cc1,20.6 µM (active)
2,O=C(O)COc1ccccc1/C=C1\C(=O)NC(=O)N(CCC2=CCCCC2)C1=O,inactive
3,COc1cc(-n2c(=S)[nH]c3ccc(C)cc3c2=O)c(Cl)cc1Cl,8.2 µM (active)
4,Nc1ccc(C(=O)N/N=C2/CN3CCC2CC3)cc1,inactive
5,CCOCCc1c(O)[nH]c(=S)[nH]c1=O,inactive
6,Cc1cccc2c3c(ccc12)C1=C(C(=O)C3=O)C(C)CO1 (stereo unspecified),4.11 µM (active)
7,O=c1[nH]c2ccccc2n1C1CCN(C(c2ccccc2)c2nnnn2Cc2ccccc2)CC1 (stereo unspecified),18.4 µM (active)
8,COC(=O)C1=C(c2ccc(-c3ccccc3)c(F)c2)C[C@@H]2CC[C@H]1N2C(=O)NCc1ccc(F)cc1,16.4 µM (active)
9,O=C(CN1CCCCC1)Nc1ccc(Br)cc1C(=O)c1ccccc1Cl,inactive
10,COC12CC[C@@]3(C[C@@H]1C(C)(O)C(C)(C)C)[C@H]1Cc4ccc(O)c5c4[C@@]3(CCN1CC1CC1)[C@H]2O5 (stereo partly specified),24.1 µM (active)
11,C[C@]12CCC3C(CC[C@H]4[C@H](O)[C@H](O)CC[C@]34C)C1CCC2=O (stereo partly specified),16.4 µM (active)
12,CCOC(=O)C1(c2ccccc2)CCN(CC(O)c2ccc(NC(C)=O)cc2)CC1 (stereo unspecified),inactive
13,O=C1C2(Cl)C3(Cl)C4(Cl)C(Cl)(Cl)C5(Cl)C3(Cl)C1(Cl)C5(Cl)C24Cl (stereo unspecified),18.4 µM (active)
14,COC(=O)CN1C(=O)C2(C(C(=O)OC)=C(N)Oc3ccccc32)C2=C1CC(C)(C)CC2=O (stereo unspecified),inactive
15,Cn1cc(/C=C/c2nc3ccccc3c(=O)n2-c2ccccc2)c2ccccc21,10.3 µM (active)
16,COc1ccccc1C1=NCc2nnc(CSC)n2-c2ccc(Cl)cc21,inactive
17,CN1[C@@H]2CC[C@H]1CC(OC(=O)c1cc(Cl)cc(Cl)c1)C2 (stereo partly specified),18.8 µM (active)
18,COC(=O)C1=C(c2ccccc2)C[C@@H]2CC[C@H]1N2C(=O)N1CCCCC1,5.8 µM (active)
19,CC(C)CN1CCN(Cc2ccccc2C(F)(F)F)CC1CCO (stereo unspecified),inactive
20,c1ccc(N2Cc3ccccc3-n3nncc3C2)nc1,inactive
21,COc1ccc(NC(=O)N2CCC3(CC2)OCCO3)c(OC)c1,inactive
22,O=C(Cc1ccccc1[N+](=O)[O-])N1CCN(Cc2ccc3c(c2)OCO3)CC1,inactive
23,O=C(N/N=C/c1c(O)n(Cc2ccccc2)c(=O)[nH]c1=O)c1ccccc1,inactive
24,O=C(CN1CCCC1=O)NCCc1ccccc1,inactive

row,SMILES,Potency
1,CCCCC(=O)N/N=C/c1c(O)n(-c2ccccc2)c(=O)[nH]c1=O,inactive
2,CCc1nnc(NS(=O)(=O)c2ccc(N=Cc3c(O)n(-c4ccccc4)c(=O)[nH]c3=O)cc2)s1,inactive
3,O=S(=O)(O)C(F)(F)C(F)(F)C(F)(F)C(F)(F)F,inactive
4,COc1ccccc1-n1c(O)c(C=NC2CC2)c(=O)[nH]c1=O,inactive
5,N=c1ccccn1Cc1ccccc1,inactive
6,CC=C(C)C(=O)OC1CCN2CC=C(COC(=O)C(O)(C(C)OC)C(C)(C)O)C12 (stereo unspecified),inactive
7,Cc1nc2ccccc2c(=O)n1-c1ccc(Cl)cc1Cl,13 µM (active)
8,CC(=O)c1c(O)c(C)c(O)c(Cc2c(O)c3c(c(C(=O)/C=C/c4ccccc4)c2O)OC(C)(C)C=C3)c1O,29.9 µM (active)
9,CC(=O)C12CC(C)=C(C)CC1CC1C3CCC4=CC(=O)CCC4(C)C3CCC12C (stereo unspecified),13 µM (active)
10,CCN(CC)C(=O)c1ccc(NC(=O)c2cc(-n3cnnc3)ccc2Cl)cc1,inactive
11,CCCC(C)n1[nH]c(=O)c2c1NC(=O)CSC2c1ccc(OC)c(OC)c1 (stereo unspecified),inactive
12,CCC(C)n1c(O)c(/C=N/Nc2nc3c(c(=O)n(C)c(=O)n3C)n2C)c(=O)[nH]c1=S (stereo unspecified),inactive
13,COC1=CC=C2[C@H]3Cc4ccc(OC)c5c4[C@@]2(CCN3C)C1O5 (stereo partly specified),inactive
14,COC(=O)C1=C(c2cccc(OCc3ccccc3)c2)C[C@@H]2CC[C@H]1N2C(=O)NNCc1ccccc1,20.6 µM (active)
15,O=C(Nc1cccc(OC(=O)N2CCCCC2)c1)N1CCOCC1,inactive
16,CN(C)C(=O)Oc1ccc(NC(=O)N2CCOCC2)cc1,inactive
17,COc1ccc(C2Oc3c(I)c(OC)cc(OC)c3CC2O)cc1OC (stereo unspecified),inactive
18,CCOC(=O)C(O)(c1ccc(N)c(OC)c1)C(F)(F)F (stereo unspecified),inactive
19,CO[C@@H]1C[C@@H](C[C@H]2CC[C@H](C)[C@@H]([C@@H](C)C(=O)O)O2)O[C@]2(O[C@](C)([C@H]3CC[C@@](C)(C4OC([C@H]5O[C@@](O)(CO)[C@H](C)C[C@@H]5C)C[C@@H]4C)O3)C[C@H]2C)[C@@H]1C (stereo partly specified),0.588 µM (active)
20,CC(=O)Cc1ccc(OC(C)C)cc1,inactive
21,O=C1NC(=O)N(CCc2ccc(F)cc2)C(=O)/C1=C/C=C/c1ccccc1,3.26 µM (active)
22,CN(C)C(=O)Oc1ccc2c(c1)O/C(=C\c1ccccc1)C2=O,inactive
23,CCOC(=O)c1c(C)c(C(=O)N2CCC3(CC2)OCCO3)c(C)n1CC,inactive
24,c1ccc2sc(SNC3CCCCC3)nc2c1,inactive

row,SMILES,Potency
1,O=C1NC(=O)C(CCOc2ccccc2)(CCc2ccccc2)C(=O)N1,inactive
2,CCCOC(=O)C1C2c3ccccc3C(c3ccccc32)C1C(=O)O (stereo unspecified),inactive
3,CC(=O)Nc1ccc(C(=O)C(Cc2ccccc2)N(C)C)cc1 (stereo unspecified),inactive
4,COc1cc(Cl)ccc1Nc1ncc(C(=O)N2CCN(c3ccccc3OC)CC2)c2ccccc12,14.6 µM (active)
5,CCOc1cccc(=NC2CCCCC2)c2c(C)[nH]c(C)c12,5.8 µM (active)
6,COC(=O)C[C@H]1CC[C@H]2NC[C@@H](O)COC[C@@H]2O1,inactive
7,CCC/C(=N\O)c1c[nH]c2ccccc12,inactive
8,CCOC(=O)C1=C(C)OC(N)=C(C(=O)OC)C12C(=O)Nc1ccc(Br)cc12 (stereo unspecified),inactive
9,CCC(C)(O)C(=O)OC1C(=O)OC2CC3C(C)=CC(=O)C(O)C3(C)C3C4(O)OCC23C1C(C)C4O (stereo unspecified),0.116 µM (active)
10,N[C@H](Cc1o[nH]c(=O)c1Cl)C(=O)O,inactive
11,CC/C(=N\NC(=O)c1ccccc1O)c1c(O)n(Cc2ccccc2)c(=O)[nH]c1=O,inactive
12,COc1ccc2c(c1O)-c1cccc3c1[C@@H](C2)N(C)CC3,inactive
13,O=C(c1cc(S(=O)(=O)N2CCOCC2)ccc1F)N1CCC2(CC1)OCCO2,inactive
14,Cc1cc(C(=O)OCC(=O)Nc2c(F)cccc2F)c(C)n1C1CC1,inactive
15,CCCCCCCCCCCCn1ccc(=N)cc1,0.461 µM (active)
16,O=c1[nH]c(=O)n(-c2ccc(F)cc2)c(O)c1C=NCCN1CCCCC1,inactive
17,O=C(CCN1CCCCC1)NCC(=O)Nc1ccc(Br)cc1C(=O)c1ccccc1,18.4 µM (active)
18,Clc1ccc([C@@H]2C[C@H]3CC[C@@H]2N3)cn1,inactive
19,CCCC[N+]1(C)C2CC(OC(=O)C(CO)c3ccccc3)CC1C1OC12 (stereo unspecified),inactive
20,CC(=O)c1ccc(OC(NC(=O)Cc2ccccc2)C(Cl)(Cl)Cl)cc1 (stereo unspecified),inactive
21,NCC(O)c1ccc(O)cc1 (stereo unspecified),inactive
22,C[C@]12CCC3C(CC[C@H]4C[C@@H](O)CC[C@]34C)C1C[C@@H](O)[C@H]2O (stereo partly specified),inactive
23,CC(C)n1c(=O)c(C=Nc2ccc(Br)cc2)c(O)n(Cc2ccco2)c1=O,inactive
24,CC(=C1C(=O)c2ccccc2C1=O)N1CCN(CCN=Cc2c(O)n(C)c(=O)n(C)c2=O)CC1,inactive

row,SMILES,Potency
1,Nc1ccc([N+](=O)[O-])cc1,inactive
2,C=CCN1C(=O)NC(=O)/C(=C/c2ccc(OCC(=O)Nc3ccc(C)cc3)cc2)C1=O,inactive
3,CC(C(=O)Nc1ccc(Cl)cc1Cl)N1CC=C(c2ccccc2)CC1 (stereo unspecified),inactive
4,C/C=C/CC1(CC)C(=O)NC(=S)NC1=O,inactive
5,c1ccc(CCN2CCC3(CC2)OCCO3)cc1,inactive
6,Cn1c(O)c(C=NCCN2CCNCC2)c(=O)n(C)c1=O,inactive
7,CC(=O)OC1C2(CC3N4C(=O)C5(CO)SSC4(CC31O)C(=O)N5C)OC(C)C(C)(C)C2=O (stereo unspecified),0.146 µM (active)
8,COC(=O)CN(CCCl)P1(=O)OCCCN1CCCl (stereo unspecified),inactive
9,CCN1C(=O)NC(=O)C2(CCCC2)C1=O,inactive
10,COCCCNC(=O)CC1C[C@H](C(=O)N2CCCCC2)[C@@]2(CCc3ccccc3)c3[nH]c4ccccc4c3CCN2C1=O (stereo partly specified),23.1 µM (active)
11,CN1CC[C@H](c2c(O)cc(O)c3c(=O)cc(-c4ccccc4Cl)oc23)[C@H](O)C1,0.0944 µM (active)
12,COc1ccc2cc1Oc1ccc(cc1)C[C@H]1c3cc(c(OC)cc3CCN1C)Oc1c(O)c(OC)cc3c1[C@H](C2)N(C)CC3,8.2 µM (active)
13,COc1cc(C(c2c(O)c3ccccc3oc2=O)c2c(C)n(C)n(-c3ccccc3)c2=O)ccc1O (stereo unspecified),inactive
14,CC(C)(C)[C@]1(O)C[C@@H]2OC(=O)C[C@@]23C(=O)O[C@@H]2OC(=O)[C@H](O)[C@]213,inactive
15,Cc1cc(C)cc(C(=O)N(CCc2ccccc2)C2=CC3CCC(C2)N3C)c1 (stereo unspecified),20.6 µM (active)
16,COc1ccc(-c2nn(CCC#N)cc2C(=O)Nc2ccc(C(C)=O)cc2)cc1,inactive
17,c1ccc2sc(N3CCNCC3)nc2c1,inactive
18,CC(C)c1c(CN(C)C(C)Cc2ccccc2)n(C)n(-c2ccccc2)c1=O (stereo unspecified),inactive
19,CCOP(=O)(OCC)C(Cc1ccccc1)N=C(c1ccccc1)c1ccccc1 (stereo unspecified),16.4 µM (active)
20,CCOC(=O)C(O)(c1ccc(NC(=O)c2ccco2)c(OC)c1)C(F)(F)F (stereo unspecified),inactive
21,Cc1cc(C=C2C(=O)NC(=O)NC2=O)c(C)n1-c1ccncc1,inactive
22,Cc1cc(N2C(=O)C3CCCN3C2c2ccc(Cl)c(Cl)c2)no1 (stereo unspecified),inactive
23,c1csc(CN2CCCC3(CCNCC3)C2)n1,inactive
24,O=c1[nH]c(=S)[nH]c(O)c1/C=C1\C=Nc2ccccc21,7.31 µM (active)
